Assay outcomes from PubChem BioAssay.
IL-2 act: qHTS of IL-2 Activators; IL-2 activation reporter assay, cell-based qHTS; stimulated with anti-CD3/CD4/CD28 beads; in transgenic mouse T cells; activation, % (series mostly up to about 46 µM); 360,000 tested, 0.065% active; AID 652025, 2013; in the data active means activation above about 50%; inconclusive means mostly about 30% to 49%; further: 0% is about no effect
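Unstimulated transgenic mouse T cells, 750 per well, received compound and, after 60 minutes, anti-CD3/anti-CD4 bead plus anti-CD28 stimulation. EGFP and DsRed were quantified after 18 hours.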
ELG1 repair inh: qHTS screen for small molecules that inhibit ELG1-dependent DNA repair in human embryonic kidney (HEK293T) cells expressing luciferase-tagged ELG1; HEK293T ELG1-luciferase reporter, luminescence, 16 h; DNA damage induced by 5-fluorouridine; Potency, µM (top dose mostly 46.1 µM), for inactives: top-dose activity change, negative = inhibition, hits mostly inhibitors; 330,000 tested, 2.3% active; further: potency means the concentration at half of the fitted maximal effect; on the % scale 0 is the no-effect control and ±100 the full control effect; nearly all actives have a fitted effect of over 55% in size
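Luminescence from the luciferase reporter, measured 30 min after ONE-Glo reagent at room temperature, was the read-out. Beforehand, 2,000 cells per well were exposed for 16 hr at 37 °C to 5-fluorouridine together with compound or vehicle.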
BRCA1 expr act: qHTS Assay to Identify Small Molecule Activators of BRCA1 Expression | Potency, µM (titrated, usually from 46.1 µM), inactives show top-dose activation, hits mostly activators | MCF7-BRCA1-FFLuc reporter, luminescence, 48 h; response scale: scaled: vehicle 0%, 10 µM genistein 100% | 380,000 tested, 1.1% active | AID 624202, 2012; further: potency means the concentration at half of the fitted maximal effect; nearly all actives have a fitted effect of over 80% in size
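Reporter cells (MCF7, BRCA1 promoter-firefly luciferase) received library compounds across a concentration series for 48 h. End-point luminescence was measured and concentration-effect curves derived after normalization.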
Nrf2 ARE act: qHTS of Nrf2 Activators; AREc32 ARE-luciferase reporter (MCF7-derived line), luminescence, 24 h; Potency, µM (highest dose often 46.1 µM), without a hit: top-dose activation, actives largely listed as activators; 410,000 tested, 0.31% active; AID 624171, 2012; further: potency means the concentration at half of the fitted maximal effect; % of control where 0% means no effect; nearly all actives have a fitted effect of over 65% in size
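Luciferase luminescence (Steady-Glo, 30 min at room temperature) served as the read-out of ARE activation in AREc32 cells treated with compounds for 24 hr at 37 deg C.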
Active calls of the source: *; ? = inconclusive; . = no result given; [ ] = remark or other dose. An excerpt weighted towards active compounds, which were near 3.1% of everything screened. Unless noted, the call rests on the fitted dose curve; in most records, active means well fitted curve in the direction sought with a large enough effect; inconclusive means small, poorly fitted or top-dose-only effect, or another doubt; inactive means no such curve, though single readings can be large; an effect the other way counts as inactive or inconclusive.

SMILES	IL-2 act	ELG1 repair inh	BRCA1 expr act	Nrf2 ARE act
CCOC(=O)c1c(NC(=O)COc2ccc(Cl)cc2Cl)sc2c1CCCCC2	.	.	.	3.2%
O=C(Nc1nnc(-c2ccccc2F)s1)Nc1ccccc1F	-2.0	?	48.8%	8.91µM*
O=C(CSc1ccc(-c2ccco2)nn1)N1CCCC1	-1.3	?	11.5%	10µM*
COc1ccc(-c2cc(C(=O)Nc3cc(C)on3)c3ccccc3n2)c(OC)c1	0.0	18.3µM*	-34.2%	5.3%
COc1ccc2c(c1OC)C(=O)N1c3ccccc3COC21 (configuration not stated)	-0.2	?	?	-0.1%
CCC(=O)Nc1ccccc1C(=O)OCC(=O)c1ccc2ccccc2c1	-1.7	-20.0%	-16.4%	3.5%
COc1ccc(C[C@@H]2C(=O)N[C@H](C)C(=O)N(C)[C@@H]3Cc4ccc(cc4)Oc4cc(ccc4O)C[C@H](C(=O)N[C@@H](C)C(=O)N[C@H](C)C(=O)N2C)N(C)C3=O)cc1	.	.	17.7%	.
COc1ccc(C2=C(C)C(N3CCC(C(=O)NCc4ccco4)CC3)=NS2(=O)=O)cc1	.	.	.	5.4%
COc1cccc(/C=N/Nc2nc3ccccc3[nH]2)c1OC	1.0	?	7.94µM*	3.7%
O=C(NOCc1ccccc1)c1ccc(Cl)cc1Cl	-0.5	?	-54.9%	-3.1%
O=C(CNC(=O)c1ccccc1F)N/N=C/c1cc(Br)ccc1OCc1ccccc1	-0.8	8.2µM*	-4.5%	3.6%
c1ccc2c(c1)Nc1ccncc1S2	-0.6	18.3µM*	4.2%	2.9%
COc1cccc(/C=C/C(=O)OCC(=O)c2c[nH]c3ccccc23)c1OC	-2.0	16.4µM*	-36.2%	?
Cc1ccc(C2=N/C(=C/N3CCOCC3)C(=O)O2)cc1	0.0	?	8.91µM*	2.4%
O=C(Nc1ccccn1)c1cc(-c2cccnc2)nc2ccc(Br)cc12	2.3	?	-45.8%	-0.1%
CS(=O)(=O)N1CCc2cc(-c3csc(NC(=O)C(c4ccccc4)c4ccccc4)n3)ccc21	0.7	9.9%	2.5%	0.6%
CSc1ccccc1OCc1cc(C(=O)NC2CCOC(C)(C)C2)no1 (configuration not stated)	-2.7	0.8%	-10.8%	-0.9%
O=C(Nc1cccc(C(F)(F)F)c1)N1CCC(CN2CCCCCC2)CC1	.	.	.	-0.6%
CCOC(=O)Cc1ccc(NC(=O)c2ccc(C(C)(C)C)cc2)cc1	-0.1	18.4µM*	-79.1%	-1.2%
CCOC(=O)c1nnn(-c2nc(OC)nc(N3CCCCC3)n2)c1-c1ccccc1	.	18.4µM*	.	.
CCN(C(=O)COC(=O)c1ccccc1Nc1ccccc1)c1c(N)n(Cc2ccccc2)c(=O)[nH]c1=O	0.5	.	-60.4%	-0.1%
COc1ccc2cc(C(=O)/C=C/c3cc(OC)c(O)c(OC)c3)ccc2c1	1.7	-13.0%	-58.8%	?
COc1cc2c(C(=O)N3CCN(c4ccc(F)cc4)CC3)cn(CC(C)C)c(=O)c2cc1OC	.	.	0.1%	4.3%
COc1ccccc1C(=O)OCc1cc(=O)n2c(C)csc2n1	.	.	0.0%	4.4%
Cc1cccc(CSc2ccc(-c3ccco3)nn2)c1	0.0	?	?	5.6%
SMILES	IL-2 act	ELG1 repair inh	BRCA1 expr act	Nrf2 ARE act
CCOC(=O)c1cnc(Nc2nc3ccccc3o2)nc1CSc1nnc(C)s1	-2.2	.	5.01µM*	1.4%
COc1ccc(Cc2nnc(N/N=C/c3ccc(O)cc3)[nH]c2=O)cc1OC	-0.6	5.8µM*	-77.0%	1.8%
COc1ccc(-c2nc3ccccc3o2)cc1NC(=O)c1ccc(N2CCC(C)CC2)c([N+](=O)[O-])c1	.	.	.	6.1%
CC(C)(C)OC(=O)C[C@@H]1C/C=C\C[C@@H](CC(=O)N(CCO)Cc2ccccc2)C(=O)N[C@H](Cc2c[nH]c3ccccc23)COC1=O	-0.2	?	-6.3%	4.4%
Cc1ccccc1NC(=S)NC(=O)/C=C/c1ccco1	-0.9	-6.2%	-1.3%	17.8µM*
O=C(Oc1c(CN2CCOCC2)cc(Cl)c2cccnc12)c1ccccc1Cl	-5.7	11.6µM*	-74.1%	?
Cc1c(C(=O)Nc2ccc3nc(N4CCOCC4)sc3c2)oc2ccccc12	-0.7	11.2µM*	-36.7%	-0.3%
Cc1ccc(C(=O)C(C(=O)/C=C/c2ccccc2)=C2SCCCS2)cc1	-0.8	18.4µM*	-92.7%	-1.4%
CCN(c1ccccc1)S(=O)(=O)c1ccc(OC)c(NC(=O)Cc2ccc(OC)c(OC)c2)c1	0.0	18.3µM*	-36.5%	0.0%
CCOC(=O)C1CCCN(C(=O)c2ccc(NC(=O)c3nsc4ccccc34)cc2)C1 (configuration not stated)	.	.	.	4.3%
O=C(Cc1cccc2ccccc12)N/N=C/c1ccc(Sc2cccc3cccnc23)o1	.	16.4µM*	.	.
CCOc1ccc(CCNC(=O)Cn2ncn3c(cc4ccccc43)c2=O)cc1OCC	.	.	.	-0.3%
CCCCn1c(=O)[nH]c(=O)c2c1nc(-c1ccsc1)n2Cc1ccccc1	-0.6	18.4µM*	-48.1%	5.9%
COc1ccccc1NC(=O)CSc1nc2sc(C)c(C)c2c(=O)n1C	-0.7	14.6µM*	-0.6%	-0.1%
COc1cc(OC)cc(C(=O)N[C@H](C(=O)Nc2nc(-c3cc(OC)ccc3OC)cs2)C(C)C)c1	-4.1	20.6µM*	-16.3%	3.1%
COc1cccc(/C=C/c2nc3ccccc3nc2/C=C/c2cccc(OC)c2OC)c1OC	.	.	8.9%	.
CC1Cc2cc(-c3csc(N)n3)ccc2O1 (configuration not stated)	-0.5	?	3.16µM*	0.3%
CCOC(=O)[C@]12CCCC=C1N(Cc1cccc3ccccc13)C(=O)[C@H](CC(=O)NCCCCc1ccccc1)C2	-0.8	.	-6.9%	0.0%
CC(NC(=O)CSc1nc(-c2cccc(Cl)c2)nc2cc(=O)[nH]n12)c1nc2ccccc2n1C (configuration not stated)	.	.	.	-0.3%
O=C(Nc1cccc(S(=O)(=O)c2cccc(NC(=O)c3ccco3)c2)c1)c1ccco1	-7.2	23.1µM*	-62.4%	4.8%
COc1cccc2c(C)cc3nnc(SCC(=O)Nc4ccc(C)cc4)n3c12	.	.	.	0.4%
COc1cccc(CN2CCc3nc(N4CCN(c5ncccn5)CC4)ncc3C2)c1	.	.	.	0.4%
Cc1ccc(C(=O)NCCSC(C)(C)C)cc1[N+](=O)[O-]	-1.6	?	11.2µM*	0.8%
C(=N\Nc1nc2ccccc2[nH]1)/c1ccc2c(c1)OCO2	-0.3	?	12.6µM*	4.5%
COc1ccc(-c2n[nH]c3c2cnc2ccc(F)cc23)cc1	.	.	.	23.1%
COc1ccc(C)cc1NS(=O)(=O)c1cnc(N)nc1	.	.	.	-1.3%
CCn1cc(C(=O)NCc2ccc(F)cc2)c(=O)c2cc(S(=O)(=O)N(C)C)ccc21	.	.	.	-0.7%
Cc1ccc(NC(=O)N2CCc3c(sc4c3CCCC4)C2c2ccccc2)cc1F (configuration not stated)	.	.	.	5.4%
O=c1[nH]c(C2CCN(S(=O)(=O)Cc3ccccc3)CC2)nc2c1nnn2Cc1cccc(Cl)c1	-0.4	-7.8%	-55.1%	5.2%
